The whole screen tested about 360,000 compounds, of which about 11,000 (3.1%) were called active. Another 2% or so got no clear call; they are omitted. Cut-off read from the data, not from the text of the source: active = fluorescence intensity above about 16000; inconclusive = no clear call, values can overlap the other calls; inactive = below that. What follows is part of a selection rich in actives, with near analogues and random picks from the rest.

A short description of the test: compound fluorescence in toxin protease inhibitor counterscreen, primary screen, artefact control for toxin protease inhibitor project, biochemical, multiplex microsphere, HTS (AID 624483). The settings on record: compound autofluorescence counterscreen, microsphere flow cytometry; hits give high values. On the technique in general: Counterscreens check selectivity or assay interference.
On to `CCC(C(=O)N1CCN(S(=O)(=O)c2sc(C(=O)O)c(C)c2C(=O)O)CC1)c1ccccc1` (stereo unspecified), for which the fluorescence intensity is 9090 (inactive).
For `Cc1ccc(-n2c(CNc3ccc(F)cc3)nnc2SCC(=O)N2CCOCC2)cc1` the value was 4740 (inactive); for `CCCNC(=O)c1cc2c(c(-c3cccc(-c4ccc(C#N)cc4)c3)n1)[C@@H](CCO)N(C(=O)CC)C2`, 4490 (inactive); for `CC(=O)Nc1cc(C(=O)O)ccc1S(=O)(=O)c1ccc(Cl)cc1`, 22400 (active).
For `COc1ccc(Br)c(Cn2c(C)c(C(=O)NCc3cccs3)sc2=O)c1`, the fluorescence intensity was 5140 (inactive).
For `CCCCc1nc(SCC(=O)Nc2nnc(C(C)C)s2)n[nH]1` the value was 5330 (inactive); for `O=C(NCc1cccc(C(F)(F)F)c1)c1ccc2sc(COCCO)nc2c1`, 3760 (inactive).
Consider `CCCS(=O)(=O)NC(=O)C1(C)CCCN(C(=O)c2cc(C)on2)C1` (stereo unspecified), for which the fluorescence intensity is 3970 (inactive).
For the compound `NC(=O)Nc1cccc(C(F)(F)F)c1`, the fluorescence intensity is 23300 (active).
As to `CCN(CC(=O)NC(C)C)C(=O)CCNC(=O)c1ccc(Cl)cc1`, the fluorescence intensity is 23900 (active).
On to `CCn1c(CSCc2c(Cl)cccc2Cl)n[nH]c1=S`, for which the fluorescence intensity is 5080 (inactive).
For the compound `COc1ccc(CN2CN(C3CCCC3)CSC2=S)cc1`, the fluorescence intensity is 3230 (inactive).
For the compound `O=C(Nc1ccccc1N1CCN(C(=O)c2ccccc2)CC1)c1ccc2c(c1)OCO2`, the fluorescence intensity is 23400 (active).
To `CCOc1ccc(NC(=O)CC2NCCNC2=O)cc1` (stereo unspecified) belongs 4570 (inactive).
To `O=C1[C@@H](c2ccccc2)[C@@H](c2ccccc2)N1c1cccnc1` belongs 3340 (inactive); to `COCCCNC(=O)c1ccc(-c2c(C)noc2C)c2ccoc12`, 3520 (inactive).
For `O=C(NCc1ccc(F)cc1)C1CCC(CNc2c(N3CCOCC3)c(=O)c2=O)CC1` (stereo unspecified) the value was 4840 (inactive); for `COC(=O)c1cc(OC)c(OC)cc1NC(=O)C1CCCO1` (stereo unspecified), 18500 (active); for `COc1ccc([C@H]2CC(=O)C[C@@H](CCn3cc(CC4CCCC4)nn3)O2)cc1`, 5900 (inactive).
Turning to `CCCNC(=O)C1(C)CCCN(C(=O)c2cccc(OC(C)=O)c2C)C1` (stereo unspecified), the fluorescence intensity is 2790 (inactive).
For `CC(C)CNS(=O)(=O)c1ccc(OCC(=O)Nc2ccc3c(c2)OCO3)c(Cl)c1` the value was 16300 (active); for `COc1ccccc1CNC(=O)C1CCN(S(C)(=O)=O)CC1`, 8350 (inactive); for `COc1ccccc1CNS(=O)(=O)c1ccc(C)cc1`, 3200 (inactive).
Take `CC(Sc1ccccc1F)C(=O)Nc1cccc(S(=O)(=O)N2CCOCC2)c1` (stereo unspecified): the fluorescence intensity was 4000 (inactive).
For `COc1cccc(-c2ccc3c(c2)N(Cc2ccccc2OC)C(=O)C(C)S3)c1` (stereo unspecified) the value was 4210 (inactive).
To `COC(=O)CN1C(=O)C2(C(C(=O)OC)=C(N)Oc3ccccc32)C2=C1CC(C)(C)CC2=O` (stereo unspecified) belongs 23500 (active).
To `COc1ccccc1-c1cc(NC(C)=O)c2ncc(-c3ccc(F)cc3)n2c1` belongs 3190 (inactive); to `CC(C)NC(=O)CSc1nnc(COc2ccccc2Cl)o1`, 4480 (inactive); to `CC(=O)c1ccc(S(=O)(=O)N2CCN(c3nc4c(C)c(C)ccc4cc3C#N)CC2)cc1`, 13000 (inactive).
Consider `COc1ccccc1NC(=O)CSc1nc2sc3c(c2c(=O)n1-c1ccccc1)CCN(C)C3`, for which the fluorescence intensity was 7290 (inactive).
As for `C=CCn1c(CNC(=O)c2ccco2)nnc1SCC(=O)c1ccc(OC)cc1`, the fluorescence intensity is 3770 (inactive).
For `CCOC(=O)C1CCN(Cc2coc3ccc(Cl)cc3c2=O)CC1` the value was 20400 (active).
To `CCc1nc2c(OCc3ccc(C(F)(F)F)cc3)cccn2c1N(C)C(=O)CC(C)C` belongs 3820 (inactive); to `CC(=O)Nc1ccc(CNc2nc(NCCN(C)C)nc3cc(-c4ccccc4)sc23)cc1`, 3970 (inactive).
For `COc1ccc(S(=O)(=O)N2CCCC2)c(C)c1C` the value was 16000 (inactive); for `CCOC(=O)N1CCC(O)(c2cc(C)c(C)cc2C)CC1`, 23000 (active).
As to `O=C(NCc1cccnc1)c1ccccc1NC(=O)c1c(F)cccc1F`, the fluorescence intensity is 5910 (inactive).
For `Cc1ccc(CNC(=O)C2CCN(S(=O)(=O)c3ccc4nc5c(c(C(=O)O)c4c3)CC(C)CC5)CC2)cc1` (stereo unspecified) the value was 5690 (inactive); for `O=C(NCc1ccccc1Cl)C1CCCO1` (stereo unspecified), 4090 (inactive); for `CC1(C)CC(=O)C=C(NCCCNC2CCCCC2)C1`, 16400 (active).
To `O=C(COc1ccccc1F)Nc1nc(-c2ccccn2)cs1` belongs 3790 (inactive); to `C[C@H](NC(=O)C1CCN(S(=O)(=O)c2ccccc2)CC1)C(=O)NCc1ccccc1`, 5500 (inactive); to `CN(C)c1nccc(NCc2ccccc2)c1C#N`, 2510 (inactive).
To `CCOC(=O)[C@]12CCCC=C1N(Cc1ccc3c(c1)OCO3)C(=O)[C@H](CC(=O)NCc1cccs1)C2` belongs 4370 (inactive); to `CCCNC(=O)C1(C)CCN(C(=O)c2ccccc2OC(F)(F)F)C1` (stereo unspecified), 3700 (inactive).
Consider `CCOC(=O)N1CCC(C(N)=O)CC1`, for which the fluorescence intensity is 4320 (inactive).
To `CCCn1cc(SCC(N)=O)c2ccccc21` belongs 6190 (inactive).
Take `CCC(=O)OCc1c(C(F)(F)F)nn(C)c1Oc1cccc(C(F)(F)F)c1`: the fluorescence intensity was 18100 (active).
To `COc1ccc(-c2cc3c(c4c2ccn4C)C2CCC3C2)cn1` (stereo unspecified) belongs 2710 (inactive); to `CN(CC#CCC(c1ccccc1)c1ccccc1)C(C)(C)C`, 13300 (inactive).
For `O=C(O)c1ccc(N/N=C/c2cn(-c3ccccc3)nc2-c2cccs2)cc1` the value was 3970 (inactive); for `COc1cccc(CNc2nc3cc(-c4csc5ccccc45)sc3c(=O)n2C)c1`, 4090 (inactive); for `CC1(C(=O)NS(=O)(=O)c2ccc(C#N)cc2)CCN1C(=O)CC1CCCC1` (stereo unspecified), 3000 (inactive).
Turning to `COc1cc(NC(=O)CN2C(=O)NC(C)(c3ccc(OC(F)F)cc3)C2=O)cc(OC)c1OC` (stereo unspecified), the fluorescence intensity was 3820 (inactive).
To `CC(=O)N1CCN(CC(c2ccccc2)c2ccccc2)CC1` belongs 3040 (inactive).
Regarding `CCCC(C)C(=O)NCc1ccncc1` (stereo unspecified), the fluorescence intensity was 2180 (inactive).
As to `COc1ccc(C(=O)CCC(=O)Nc2cccnc2)c(OC)c1`, the fluorescence intensity was 5960 (inactive).
To `O=c1c([N+](=O)[O-])cccn1Cc1ccc(F)cc1Cl` belongs 4380 (inactive).
To `CCCCSc1nnc(-c2ccc(C)cc2)o1` belongs 11000 (inactive); to `O=C(COc1ccc2c(C(F)(F)F)cc(=O)oc2c1)Nc1ccc2c(c1)OCCO2`, 23100 (active).
For `CCC(CC)C(=O)Nc1cccc(C(=O)N2CCCC2)c1` the value was 9330 (inactive).
As to `CCn1c(CC(=O)Nc2ccccc2)nnc1SCC(=O)N1CCOCC1`, the fluorescence intensity was 6500 (inactive).
Take `CC1CCCN(S(=O)(=O)c2ccc(-c3ccc(=O)[nH]n3)o2)C1` (stereo unspecified): the fluorescence intensity is 5950 (inactive).
To `CC(C)Oc1cc(F)ccc1-c1cc(C(=O)Nc2ccc(F)cc2)[nH]n1` belongs 2820 (inactive); to `CN(Cc1ccccc1)C(=O)COc1ccccc1`, 2850 (inactive); to `O=C(NCc1cccnc1)c1cccnc1Sc1ccc(Cl)cc1`, 16900 (active).
As to `COc1cc(C(=O)NCc2ccc3c(c2)cc(C)n3C)cc(OC)c1OC`, the fluorescence intensity was 3720 (inactive).
Regarding `Nc1ncnc2c1ncn2[C@@H]1O[C@H](C(=O)NS(=O)(=O)c2c(Cl)nc3sccn23)[C@@H](O)[C@H]1O`, the fluorescence intensity is 3980 (inactive).
Consider `CCC/C(O)=C1\C(=O)CC(C)(C)CC1=Nc1ccccc1OC`, for which the fluorescence intensity is 2780 (inactive).
For `COc1cccc(-c2cc3nc(NCCOc4ccccc4Cl)n(C)c(=O)c3s2)c1` the value was 3580 (inactive).
As for `Cc1ccccc1C(=O)Nc1ccccc1NC(=O)c1ccccc1C`, the fluorescence intensity was 3760 (inactive).
Take `CCOC(=O)C1CCCN(C(=O)c2ccc(C)c(F)c2)CC1` (stereo unspecified): the fluorescence intensity was 3730 (inactive).
To `N#Cc1ccccc1-n1c(N)c(C(=O)N2CCCC2)sc1=S` belongs 9660 (inactive); to `Cc1ccc(S(=O)(=O)N(c2cccc(C)c2)C2CCS(=O)(=O)C2)cc1` (stereo unspecified), 21200 (active); to `CC(OC(=O)CNC(=O)c1ccco1)C(=O)Nc1ccc(Cl)cn1` (stereo unspecified), 4920 (inactive).
On to `CCOc1ccc(CNC(=O)C2CCCN(c3nnc(C)c4c(C)n(-c5ccccc5)nc34)C2)cc1` (stereo unspecified), for which the fluorescence intensity is 9860 (inactive).
For `CNC(=S)NNC(=O)c1cccn(Cc2ccccc2)c1=O` the value was 4620 (inactive); for `COc1ccc(C(C)=O)cc1COc1ccc(Cl)c(C)c1`, 5920 (inactive); for `CCOC(=O)Cn1c(CN(Cc2ccccc2)Cc2ccccc2)nc2c1c(=O)[nH]c(=O)n2C`, 11200 (inactive).
With `COc1ccc(OC)c(CN2C(=O)CCC2(C)C(=O)NC2CCCCCC2)c1` (stereo unspecified), the fluorescence intensity was 23000 (active).
For `CCCc1nc2oc3c(=O)[nH]cnc3c2c2c1COC(C)(C)C2` the value was 3850 (inactive); for `O=C(NCc1csc(-c2cccs2)n1)C1CC1`, 3880 (inactive); for `NS(=O)(=O)c1ccc(Nc2nc(-c3ccccc3)cs2)cc1`, 23200 (active).
Turning to `Cc1ccc2sc(N(CCN(C)C)C(=O)/C=C/c3cccs3)nc2c1C`, the fluorescence intensity is 4390 (inactive).
For `CCOC(=O)C1(S(=O)(=O)c2ccccc2)CCN(Cc2ccccc2)CC1` the value was 25000 (active).
For `CNc1cnc(-c2cc(OC)c(OC)c(OC)c2)cn1` the value was 3800 (inactive).
Regarding `COc1cc(C2C3C(=O)N(c4ccccc4)C(=O)C3ON2c2ccccc2)ccc1O` (stereo unspecified), the fluorescence intensity is 3690 (inactive).
To `CCCCC(C(=O)NC(C)(C)C)N(Cc1ccccc1)C(=O)c1snc(C(N)=O)c1N` (stereo unspecified) belongs 3460 (inactive); to `COc1ccc(N(CC(=O)N2CCCCCC2)S(=O)(=O)c2ccccc2)cc1`, 5240 (inactive).
To `CCOC(=O)C1CCN(S(=O)(=O)c2cc(F)ccc2OC)CC1` belongs 4720 (inactive); to `Cc1ccc(C(=O)Nc2ccccc2C(=O)NC2CCCCC2)cc1S(=O)(=O)N1CCOCC1`, 16600 (active).

Source of the values: PubChem BioAssay AID624483 (NMMLSC, 2012).
